# Rows were chosen to be rich in hits. Some 3.3% of all compounds tested hit in one or more screens of this group.
# Mcl1 Bid PPI = Mcl-1/Bid interaction inhibition; TR-FRET Mcl-1/Bid-Dy647 peptide binding, 1536-well; actives 0.97% (n = 220,000); inhibition, % at 21.7 µM;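 active = compounds that cut the binding signal by more than half at the single screening dose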;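 note: His-tagged Mcl-1 with europium anti-His antibody binding Bid BH3 peptide; 0% = Mcl-1 plus peptide wells and 100% = peptide-only wells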
# eIF4E 4G PPI = eIF4E/eIF4G interaction inhibition in translation initiation; P63073+Q04637; TR-FRET eIF4E-eIF4GI(517-606) binding, 2 h; inhibition, % at 21.7 µM; actives 0.37% (n = 220,000); AID 782;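 note: 0% = full FRET control wells and 100% = background wells lacking eIF4GI fragment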
# 14-3-3 Bad inh = disrupts binding of bovine 14-3-3 zeta to phospho-Bad peptide; TR-FRET 14-3-3zeta/Dy647-pBad peptide displacement, 1 h; P63103; inhibition, % at 21.7 µM; actives 0.71% (n = 220,000); AID 781;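 active = inhibition above about 70%, limit read from the data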;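 note: 0% = full 14-3-3 plus peptide FRET controls and 100% = background without 14-3-3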
# Bim-Mcl-1 = human Bim-Mcl-1 interaction inhibition | Q07820 | inhibition, % at 10 µM | Bead-based flow cytometry, Bim peptide-Mcl-1 binding | actives 0.1% (n = 190,000) | AID 1009; in the data active = inhibition above about 40%;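 note: 0% = no compound tracer wells and 100% = peptide blocker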
# NCF1 inh = p47phox (human) inhibition; inhibition, % at 24.7 µM; p47phox/p22phox peptide binding, fluorescence polarization, 2 h; AID 1274; actives 0.53% (n = 220,000);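 note: 0% = p47phox with labelled peptide and 100% = labelled peptide alone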
# Target sequence (P14598 whole entry, looked up): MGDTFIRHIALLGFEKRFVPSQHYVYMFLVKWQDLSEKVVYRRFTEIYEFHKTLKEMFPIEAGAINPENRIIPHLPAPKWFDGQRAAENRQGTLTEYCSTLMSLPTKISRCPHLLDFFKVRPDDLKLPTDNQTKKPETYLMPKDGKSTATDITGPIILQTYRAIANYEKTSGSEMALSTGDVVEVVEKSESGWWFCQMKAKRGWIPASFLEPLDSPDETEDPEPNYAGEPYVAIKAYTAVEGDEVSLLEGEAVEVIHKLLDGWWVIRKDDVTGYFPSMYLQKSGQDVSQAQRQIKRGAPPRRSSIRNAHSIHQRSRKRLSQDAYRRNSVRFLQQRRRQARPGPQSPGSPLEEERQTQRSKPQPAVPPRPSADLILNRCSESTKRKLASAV
# Mcl1 Noxa PPI = Mcl-1/Noxa interaction inhibition; actives 1.5% (n = 220,000); AID 1022; Q07820; TR-FRET Mcl-1/Noxa peptide binding, 2 h; inhibition, % at 21.7 µM;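 active = compounds that cut the protein-peptide binding signal by more than 50% relative to plate controls in a single-dose test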;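 note: His-tagged Mcl-1 with rhodamine Noxa BH3 peptide and terbium anti-His antibody; 0% = Mcl-1 plus Noxa peptide wells and 100% = peptide-only wells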
# An asterisk follows results filed as active; / = no result shown.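 Rule for the calls, unless noted: active = inhibition above about 30% (limit read from the data); inactive = the rest.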
SMILES,Mcl1 Bid PPI,eIF4E 4G PPI,14-3-3 Bad inh,Bim-Mcl-1,NCF1 inh,Mcl1 Noxa PPI
O=[N+]([O-])c1cccc(C2N3CCCN23)c1 (stereo unspecified),2,-1,2,1,-5,-2
Cc1ccc2[nH]c(=S)n(-c3cccnc3)c(=O)c2c1,-51,3,3,/,0,0
O=C1NC(=O)C(=Cc2ccc(SC3CCCCC3)o2)C(=O)N1,-19,20,16,-5,-48,72*
CCCN(CC#CCOc1ccc(OC)cc1)CCC,21,6,94*,0,-13,19
O=C1N(c2ccc(Cl)cc2)C(c2cccnc2)N2CCCN12 (stereo unspecified),-5,-4,-14,0,-6,-2
CCOc1ccccc1N1C(=O)NC(=O)/C(=C/c2ccc3c4c(cccc24)CC3)C1=O,31,10,16,0,-13,49
COP(=O)(C#Cc1ccccc1)C(O)c1ccc(Br)cc1 (stereo unspecified),-1,-1,7,/,-8,1
CSc1nc(N)c(N=Nc2ccc([As](=O)(O)O)cc2)c(=O)[nH]1,0,1,1,/,-4,17
O=C(O)c1ccc2c(c1)C1C(Cl)C(Sc3ccccc3[N+](=O)[O-])CC1C(c1cccc([N+](=O)[O-])c1)N2 (stereo unspecified),-49,1,9,1,8,77*
Cc1cccc(OCC(=O)N2CCN(Cc3ccncc3)CC2)c1,60*,5,48,-4,-4,-48
C=CCn1c(O)c(C(CC)=NCCN2CCN(C(=S)NC)CC2)c(=O)[nH]c1=O,-103,-1,0,/,-15,12
O=C1NC(=O)N(c2ccccc2)C(=O)/C1=C\C=C\c1ccccc1,-1,7,-4,/,-11,70*
Cc1cccc(OCC(=O)N2CCN(Cc3ccc4c(c3)OCO4)CC2)c1,18,7,27,0,-3,12
NS(=O)(=O)c1ccc(N2CCNCC2)cc1,-20,1,-13,1,-6,2
O=C1NC(=O)N(c2ccccc2)C(=O)/C1=C\c1ccc([N+](=O)[O-])s1,-25,3,10,/,-89,69*
O=C(O)c1cccc2c1NC(c1cccc([N+](=O)[O-])c1)C1CC(Sc3ccccc3[N+](=O)[O-])C(Cl)C21 (stereo unspecified),43,35*,26,-2,2,98*
COc1cc(/C=C/c2nc3ccccc3c(=O)n2-c2cccc(O)c2)ccc1O,63*,10,52,/,-41,96*
O=C(COc1ccccc1)N1CCN(Cc2c[nH]c3ccccc23)CC1,68*,-7,81*,1,-10,34
Cc1ccc(C)c(NC(=S)NCCc2cnc[nH]2)c1,-118,-1,-3,/,-11,-4
Cc1ccc(NP(=O)(c2ccccc2)c2nc3ccccc3s2)cc1 (stereo unspecified),-19,11,-8,-2,3,6
O=C1NC(=O)N(c2ccccc2)C(=O)/C1=C\c1ccc([N+](=O)[O-])o1,10,14,57,/,-92,63*
Cn1c(O)c(C(c2ccccn2)c2c(O)n(C)c(=S)[nH]c2=O)c(=O)[nH]c1=S,4,-3,77*,2,4,4
COC(=O)C1=CO[C@@H](C)[C@@H]2CN3CC[C@]4(C(=O)Nc5ccccc54)[C@@H]3C[C@H]12,-13,-2,-11,-1,0,2
COc1cccc(N2C(=O)NC(=O)/C(=C/c3ccc4c5c(cccc35)CC4)C2=O)c1,9,11,29,-6,-20,52*
c1ccc(-c2[nH]c(-c3ccccc3)[n+](CC3CO3)c2-c2ccccc2)cc1 (stereo unspecified),9,-1,5,-4,-4,11
SMILES,Mcl1 Bid PPI,eIF4E 4G PPI,14-3-3 Bad inh,Bim-Mcl-1,NCF1 inh,Mcl1 Noxa PPI
CCC(CC)N1CCN(C(=O)Cc2ccccc2)CC1,39,3,71*,-11,4,28
CN1CCN(c2cc(N3CCCC3)c([N+](=O)[O-])cc2F)CC1,-29,4,-18,-2,-3,-6
COc1cc2c(cc1OC)-c1c(OC)c(OC)cc3c1[C@H](C2)[N+](C)(C)CC3,11,-3,6,-1,-7,15
Cc1nn(Cc2ccccc2)c(Cl)c1C(=O)OC(C)C(=O)Nc1ccc(F)cc1Cl (stereo unspecified),4,-1,3,0,-7,22
Cc1ccsc1C(=O)C1CCCN(Cc2cccn2-c2ccccn2)C1 (stereo unspecified),-34,1,-11,0,10,23
Cc1ccccc1CN1CCN(C(=O)Cc2ccccc2)CC1,34,4,64,7,4,29
CCN1CCN(c2cc(N3CCCC3)c(F)cc2[N+](=O)[O-])CC1,-20,8,-5,-3,3,65*
CCN(CC)C(=O)c1ccc2c(c1)C1C(Cl)C(Sc3ccccc3[N+](=O)[O-])CC1C(C(=O)O)N2 (stereo unspecified),-1,7,40,/,46*,63*
CN1C(=O)NC(=O)/C(=C/c2ccc([N+](=O)[O-])o2)C1=O,-66,10,25,/,-48,24
CN1C(=O)NC(=O)/C(=C/c2ccc([N+](=O)[O-])s2)C1=O,-51,1,6,/,-14,53*
CC#CP(=O)(OC)C(O)(CF)c1ccccc1 (stereo unspecified),1,-1,-3,-4,5,12
COc1cc(CN2CCN(C(=O)COc3ccccc3)CC2)cc(OC)c1OC,32,-12,78*,2,2,21
O=C(N/N=C/c1c(O)n(CCc2ccccc2)c(=O)[nH]c1=O)c1ccccc1,-95,-2,-23,/,-33,-88
COCCNP(=O)(c1ccccc1)c1nc2ccccc2s1 (stereo unspecified),58*,-5,1,-2,-10,4
Cc1ccc2c(c1Cl)NC(C(=O)O)C1CC(Sc3ccccc3[N+](=O)[O-])C(Cl)C21 (stereo unspecified),-37,21,41,/,3,97*
CN(C)c1ccc(C=C2C(=O)NC(=S)NC2=O)cc1[N+](=O)[O-],-11,7,1,-2,-13,65*
CCc1c(C)nc(N)nc1N1N=C1SC(C(C)=O)C(C)=O,-32,2,2,3,-1,14
COc1ccc(C2CN(C)CC2C(=O)c2ccc(C)cc2)cc1Cl (stereo unspecified),-14,-4,36,1,-8,22
Cc1ccc2c(c1)c(=O)c1c3n2CCN(CC2CO2)C3CC1 (stereo unspecified),-9,3,3,0,/,12

# From PubChem BioAssay
